Screens (PubChem)
CYP2C9 inh – human CYP2C9 inhibition; P11712; CYP2C9 Supersomes, luciferin-H conversion, luminescence; inhibition, % at 5 µM; 96,000 tested, 20% active; AID 777;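 active = blocking of liver enzyme CYP2C9 beyond about 50% at 5 µM, limit read from the data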
CYP2C9 act – activators of human CYP2C9 | AID 1024 | recombinant CYP2C9, luciferin-H conversion, luminescence; hits give high values; factor 1 = untreated enzyme, 0 = blocked | P11712 | 96,000 tested, 1.4% active | activation factor at 5 µM;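 active = activation factor of 2 or more for CYP2C9 at a 5 µM dose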;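 also: 0 = sulfaphenazole-blocked wells and 1 = vehicle-only wells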
Pyk2 oligo antag – Pyk2 (human) oligomerization antagonism | Q14289 | Q293 cells, Pyk2 FERM NanoBiT luminescence; hits give low values | z-score (the deposit names both 25 µM and 10 µM) | 99,000 tested, 0.83% active | AID 1347419;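 active = Z-score of -3 or lower, scaled per plate to the spread of control and sample wells; inactive = z-score above -3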;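 also: negative z-score means lost luminescence so less FERM oligomerization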
Target sequence (Q14289 whole entry, looked up): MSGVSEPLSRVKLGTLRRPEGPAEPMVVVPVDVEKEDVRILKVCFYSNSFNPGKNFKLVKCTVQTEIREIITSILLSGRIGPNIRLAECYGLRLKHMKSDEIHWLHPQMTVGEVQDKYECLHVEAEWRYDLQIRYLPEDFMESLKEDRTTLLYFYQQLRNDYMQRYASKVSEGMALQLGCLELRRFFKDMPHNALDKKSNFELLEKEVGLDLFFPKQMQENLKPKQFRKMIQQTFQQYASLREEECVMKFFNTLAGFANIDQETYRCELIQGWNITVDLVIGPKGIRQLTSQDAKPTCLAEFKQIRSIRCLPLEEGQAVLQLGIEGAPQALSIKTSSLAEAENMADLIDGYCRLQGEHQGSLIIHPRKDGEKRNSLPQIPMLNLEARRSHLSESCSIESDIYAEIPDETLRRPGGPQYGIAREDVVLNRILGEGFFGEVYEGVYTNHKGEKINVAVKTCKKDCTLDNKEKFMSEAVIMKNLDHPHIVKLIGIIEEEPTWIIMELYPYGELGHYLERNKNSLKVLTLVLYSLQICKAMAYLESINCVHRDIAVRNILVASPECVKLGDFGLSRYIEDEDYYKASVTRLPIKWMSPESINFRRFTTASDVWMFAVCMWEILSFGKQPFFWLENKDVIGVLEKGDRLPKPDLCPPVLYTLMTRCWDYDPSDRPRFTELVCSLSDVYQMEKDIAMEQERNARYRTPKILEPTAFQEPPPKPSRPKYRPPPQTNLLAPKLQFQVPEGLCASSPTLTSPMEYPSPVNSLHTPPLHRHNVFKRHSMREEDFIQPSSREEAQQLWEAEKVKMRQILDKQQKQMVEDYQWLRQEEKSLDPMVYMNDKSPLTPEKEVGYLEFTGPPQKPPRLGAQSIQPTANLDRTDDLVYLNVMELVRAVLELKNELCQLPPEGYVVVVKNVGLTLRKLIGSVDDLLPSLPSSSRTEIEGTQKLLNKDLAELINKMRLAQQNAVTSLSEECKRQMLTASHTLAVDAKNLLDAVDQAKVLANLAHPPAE
CYP2C19 act – cytochrome P450 2C19 (human) activation | recombinant CYP2C19, luciferin-H EGE luminescence; hits give high values; 0 = fully inhibited enzyme, 1 = untreated enzyme | AID 1025 | P33261 | 96,000 tested, under 10 active | activation factor at 5 µM;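 active = activation factor of at least 2 at 5 µM in the primary screen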;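 also: 0 = wells with 2.5 mM tranylcypromine and 1 = vehicle-only wells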
CYP2C19 inh – blocks human cytochrome P450 2C19; P33261; CYP2C19 Supersomes, luciferin-H EGE luminescence, 30 min; inhibition, % at 5 µM; 96,000 tested, 21% active; AID 778;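 active = CYP2C19 inhibition above a set limit at 5 µM in the primary screen, cut at about 50% in these data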;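 also: plate controls were negative control wells for no effect and 2.5 mM tranylcypromine positive control for full effect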
* hit, by the source's call; / = no result given. Sampled rows, rich in hits. Any-hit rate of the full collection: about 28%.

SMILES | CYP2C9 inh | CYP2C9 act | Pyk2 oligo antag | CYP2C19 act | CYP2C19 inh
C=C(C)Cn1c(-c2ccccc2)nc2ccccc21 | 42 | 0.6 | 0.08 | 0.3 | 69*
O=C(Nc1nc(-c2nc3ccccc3s2)cs1)c1ccc(S(=O)(=O)N2CCOCC2)cc1 | 29 | 0.7 | -3.6* | 0.9 | 11
Cc1nn(CC(=O)Nc2ccc(C(=O)N(C)C)cc2)c(=O)c2ccccc12 | -15 | 1.1 | -0.18 | 1.2 | -25
CCn1c(SCC(=O)Nc2nc(-c3ccccc3)cs2)nnc1-c1ccccc1 | 96* | 0 | -0.95 | 0.1 | 94*
O=c1[nH]nc(Cc2ccc(-c3ccccc3Cl)o2)c2ccccc12 | 7 | 0.9 | 0.22 | 0.9 | 10
COC(=O)c1ccccc1NC(=O)CSc1nnnn1C1CCCCC1 | 35 | 0.7 | -1.2 | 0.9 | 6
Cc1ccc(-c2cc(C(=O)N3CCN(c4ncccn4)CC3)c3ccccc3n2)cc1 | 98* | 0 | -1.1 | 0.1 | 94*
Cc1cc(C(c2nnnn2Cc2ccccc2)N2CCOCC2)c(C)n1-c1ccc2c(c1)OCO2 (stereo not drawn) | 90* | 0.1 | -0.49 | 0 | 96*
CN1CCN(Cc2c(O)ccc3occ(C(=O)c4ccccc4)c23)CC1 | 8 | 0.9 | 4 | 0 | 99*
COC(C(=O)NC1CCCCCCC1)c1ccccc1 (stereo not drawn) | / | / | -0.53 | / | /
CCOC(=O)C1=C(C)NC(SCC(=O)OC)=C(C#N)C1c1ccc(C(=O)OC)cc1 (stereo not drawn) | 96* | 0 | -0.48 | 0 | 97*
Cc1onc(-c2c(Cl)cccc2Cl)c1C(=O)Nc1ccc2c(c1)OCCO2 | 88* | 0.1 | -1.5 | 0.5 | 54*
O=C(NCc1ccncc1)Nc1ccc(F)cc1 | 79* | 0.2 | 1.5 | 0.1 | 92*
CCOC(=O)C1CCN(S(=O)(=O)c2cc(Br)cc3c2N(C(=O)C2CC2)CC3)CC1 | 35 | 0.6 | 1.2 | 0.4 | 60*
CCOc1ccccc1N(CC(=O)Nc1ccc(C)cc1)S(C)(=O)=O | 40 | 0.6 | -0.44 | 0.3 | 71*
Cc1ccccc1C(=O)O/N=C/c1c(N2CCOCC2)n(C)c2ccccc12 | 88* | 0.1 | 0.37 | 0.7 | 30
C=C(C)CN1C(=O)C(O)(CC(=O)c2ccc3c(c2)OCCO3)c2ccccc21 (stereo not drawn) | 40 | 0.6 | 0.16 | 0.2 | 82*
O=C(CNC(=O)c1cccs1)NCCN1CCN(c2ccccc2F)CC1 | 9 | 0.9 | -0.16 | 0.9 | 14
O=C(Nc1ccc(O)cc1C(=O)O)c1ccc2c(c1)C(=O)N(Cc1ccco1)C2=O | 60* | 0.4 | -1.7 | 1 | -2
CCOC(=O)c1cc(C)n(CCc2ccccc2)c1C | 34 | 0.7 | 0.13 | 0.9 | 8
CCn1c(Cc2ccc(OC)cc2)nnc1SCC(=O)Nc1cccc(C(=O)OC)c1 | / | / | -0.88 | / | /
C=CCn1c(Cc2cccs2)nnc1SCC(=O)c1ccc(F)cc1 | 56* | 0.4 | 1 | 0.1 | 93*
CCOC(=O)N1CCC(=C(C#N)C(=O)Nc2cc(OC)ccc2OC)CC1 | -6 | 1.1 | 0.47 | 0.8 | 16
CCOc1ccccc1C1C(C(N)=O)=C(C)Nc2nc(CCCO)nn21 (stereo not drawn) | -18 | 1.2 | / | 1.2 | -18
CCCCCn1c(CNC(=O)c2cccs2)nc2ccccc21 | / | / | -0.97 | / | /
SMILES | CYP2C9 inh | CYP2C9 act | Pyk2 oligo antag | CYP2C19 act | CYP2C19 inh
O=C(CCCc1cccs1)N1CCN(S(=O)(=O)c2ccccc2Br)CC1 | 69* | 0.3 | -0.9 | 0.5 | 48
C=CCNC(=O)C1CC(=O)N(c2ccc(OCC(=O)Nc3ccc(Cl)c(C(F)(F)F)c3)cc2)C1 (stereo not drawn) | 5 | 1 | 0.24 | 1 | 4
N#Cc1c(N)nc(SCC(=O)NCc2ccc3c(c2)OCO3)c(C#N)c1-c1cccs1 | 74* | 0.3 | 1.1 | 0.7 | 26
CCOC(=O)C1CCN(C(=O)Nc2ccc(OC)c(OC)c2)CC1 | -12 | 1.1 | 0.19 | 0.9 | 5
Cc1cc(NC(=O)CCC(=O)N(CC(=O)NC2CCCC2)Cc2ccco2)no1 | 20 | 0.8 | -0.29 | 0.9 | 13
CCCn1c(NCc2ccc3c(c2)OCO3)nc2ccccc21 | 30 | 0.7 | -1.2 | 0.4 | 59*
O=C(Nc1ccccc1Cl)c1cccs1 | -10 | 1.1 | 0.51 | 1.1 | -10
Cc1ccc2nc(-c3sc4nc(C)cc(C)c4c3N)[nH]c2c1 | / | / | 3.4 | / | /
CCCCc1ccc(NC(=O)N[C@H](C(=O)O)C(C)CC)cc1 (stereo partly drawn) | 46 | 0.5 | 0.76 | 1 | -2
COc1ccc2cc(CN(CC3COCCO3)S(=O)(=O)c3c(C)cc(C)cc3C)c(=O)[nH]c2c1 (stereo not drawn) | 20 | 0.8 | / | 0.8 | 21
CSCCC1NC(=O)N(CC(=O)Nc2ccc(N3CCCCC3)cc2)C1=O (stereo not drawn) | -3 | 1 | -0.22 | 1.1 | -11
COC(=O)CC1COc2ccccc2N1C(=O)c1cccc(Cl)c1 (stereo not drawn) | 46 | 0.5 | 0.08 | 0.4 | 63*
CCCCN(CC)C(=O)Cn1c(=O)sc2ccccc21 | 4 | 1 | -0.22 | 0.6 | 44
COc1ccc(Cn2c(SCC(=O)NCc3ccco3)nc3ccsc3c2=O)cc1 | 40 | 0.6 | -1.5 | 0.6 | 45
COc1ccccc1-n1c(SCC(=O)NC2CCCC2)nc2cccnc21 | 20 | 0.8 | -0.49 | 0.8 | 16
CCOC(=O)c1c(NC(=O)c2ccn(CC)n2)sc2c1CCCC2 | 68* | 0.3 | -1.3 | 0.5 | 55*
CCc1nnc(NC(=O)CSc2nc3cccnc3n2Cc2ccccc2)s1 | / | / | -1.6 | / | /
Nc1cc(-c2ccc(Br)cc2)nn1S(=O)(=O)c1ccccc1 | 35 | 0.7 | / | 0.9 | 8
O=C(NC1CCCCCCC1)C1CCN(S(=O)(=O)N2CCC3(CC2)OCCO3)CC1 | 52* | 0.5 | -0.54 | 0.4 | 60*
CCOc1ccc(S(=O)(=O)Nc2cccnc2)cc1 | 66* | 0.3 | 0.28 | 0.1 | 94*
CCOC(=O)Cc1csc(SCC(=O)Nc2cccc(C#N)c2)n1 | 80* | 0.2 | 1.6 | 0.3 | 66*
COc1ccc(NC(=O)N2CCCC(c3nc(-c4ccc(C(C)C)cc4)no3)C2)cc1 (stereo not drawn) | 67* | 0.3 | -2.1 | 0.6 | 36
Cc1ccc(Oc2ncccc2/C=N/OCc2ccc(Cl)c(Cl)c2)cc1 | -17 | 1.2 | 1.1 | 1.2 | -15
Clc1ccc(CN2CCC(c3nc4ccc(Cl)cc4[nH]3)CC2)cc1 | 47 | 0.5 | 0.4 | 0.5 | 47
O=C(Nc1ccc(S(=O)(=O)N2CCCc3ccccc32)cc1)C1CCCO1 (stereo not drawn) | 65* | 0.3 | 0.21 | 0.4 | 60*
CS(=O)(=O)N(CC(=O)Nc1cccc(Cl)c1)c1ccccc1Cl | 90* | 0.1 | -1.1 | 0 | 97*
CC1NC(=O)N(C)C2NC(=O)N(C)C(c3ccccc3)C12 (stereo not drawn) | 0 | 1 | -0.06 | 1 | -1
